SMILES strings stand for the structures. For some of these results: Entries with a potency or affinity are not part of this list.

What all share (parameters): scale not given: direction of the effect not stated beside the values
Assay [1] concerns the target Protein translocase subunit SecA (Escherichia coli (strain K12)) (UniProt P10408). In words: Assay to Identify E. coli SecA ATPase Inhibitors. Type of assay: functional. As to conditions: 30 µM.
In assay [2] the target is T1, Ubiquitin-activating enzyme e1, putative (Leishmania donovani (strain BPK282A1)) (UniProt E9BSI1).
T1 sequence (whole entry): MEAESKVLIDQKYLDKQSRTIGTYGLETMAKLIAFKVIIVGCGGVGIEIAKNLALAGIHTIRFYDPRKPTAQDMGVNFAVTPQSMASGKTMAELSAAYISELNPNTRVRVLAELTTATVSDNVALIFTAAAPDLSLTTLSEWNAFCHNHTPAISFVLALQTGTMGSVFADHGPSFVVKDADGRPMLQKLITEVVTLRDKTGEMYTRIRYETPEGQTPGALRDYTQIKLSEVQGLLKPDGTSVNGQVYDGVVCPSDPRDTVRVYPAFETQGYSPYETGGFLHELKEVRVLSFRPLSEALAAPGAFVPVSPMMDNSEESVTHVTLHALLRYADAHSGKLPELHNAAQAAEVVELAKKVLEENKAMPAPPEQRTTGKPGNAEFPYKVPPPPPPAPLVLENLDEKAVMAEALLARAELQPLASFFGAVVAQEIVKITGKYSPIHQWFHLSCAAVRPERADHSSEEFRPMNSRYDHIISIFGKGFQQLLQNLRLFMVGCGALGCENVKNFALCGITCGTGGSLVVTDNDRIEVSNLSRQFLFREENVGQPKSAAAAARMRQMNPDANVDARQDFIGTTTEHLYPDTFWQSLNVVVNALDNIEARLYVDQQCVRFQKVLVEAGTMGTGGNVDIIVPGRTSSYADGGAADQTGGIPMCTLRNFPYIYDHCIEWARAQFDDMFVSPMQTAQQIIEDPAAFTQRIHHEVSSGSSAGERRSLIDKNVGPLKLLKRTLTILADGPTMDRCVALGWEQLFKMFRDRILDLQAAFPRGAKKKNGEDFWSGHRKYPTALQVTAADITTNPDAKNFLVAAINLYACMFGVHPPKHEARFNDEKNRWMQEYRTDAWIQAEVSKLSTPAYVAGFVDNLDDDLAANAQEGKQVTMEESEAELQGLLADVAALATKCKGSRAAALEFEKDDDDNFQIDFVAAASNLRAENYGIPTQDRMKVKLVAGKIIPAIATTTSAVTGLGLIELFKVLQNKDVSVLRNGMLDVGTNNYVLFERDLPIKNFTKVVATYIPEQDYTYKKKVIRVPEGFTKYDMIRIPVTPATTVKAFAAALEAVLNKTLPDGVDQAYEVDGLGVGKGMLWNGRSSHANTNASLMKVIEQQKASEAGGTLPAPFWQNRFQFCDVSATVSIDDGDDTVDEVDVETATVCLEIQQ
The assay can be described thus: Leishmania donovani Ubiquitin Activating Enzyme (LdE1). Type of assay: functional. As to conditions: 30 µM.

The target of assay [3] is AMP-activated protein kinase, AMPK (Homo sapiens) (UniProt P54646+O43741+P54619+Q9UGJ0+Q9Y478+Q13131+Q9UGI9). The assay can be described thus: AMP-dependent Kinase enzyme assay. An in vitro enzyme assay that detects ADP turnover that is directly proportional to AMPK activity. This uses naive AMPK that is activated during the assay with MK-8722. The class given is functional. As to conditions: 30 µM.

Assay [4] concerns the target Sialic acid-binding Ig-like lectin 9 (Homo sapiens) (UniProt Q9Y336). In words: Hs-Siglec9 ALPHAscreen SOP 20170721. As to conditions: 10 µM.
The test system of a further assay is Trypanosoma cruzi. The assay can be described thus: Trypanosoma cruzi phosphomannomutase and mannose-1-phosphate guanylyltransferase assay. Type of assay: functional. To be noted: 10 µM.
The target in assay [5] is T2, Arginase-2, mitochondrial (Homo sapiens) (UniProt P78540).
T2 sequence (whole entry): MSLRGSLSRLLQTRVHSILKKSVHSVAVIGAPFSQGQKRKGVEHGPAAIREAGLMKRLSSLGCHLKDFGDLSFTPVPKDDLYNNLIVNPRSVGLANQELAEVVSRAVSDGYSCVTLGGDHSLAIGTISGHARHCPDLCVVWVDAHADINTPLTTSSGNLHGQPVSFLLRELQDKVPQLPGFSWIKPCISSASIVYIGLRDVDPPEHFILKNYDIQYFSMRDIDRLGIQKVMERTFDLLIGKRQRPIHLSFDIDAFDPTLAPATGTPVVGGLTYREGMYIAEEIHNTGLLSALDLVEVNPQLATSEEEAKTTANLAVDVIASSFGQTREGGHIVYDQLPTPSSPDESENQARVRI
In words: in vitro enzyme assay to detect the production of urea directly proportional to the activity of Arginase II. Note: in the data most compounds retested in dose-response had high values. Type of assay: functional. To be noted: 33.3 µM.

The target of assay [6] is T3, Proteasome subunit beta (Trypanosoma cruzi) (UniProt O96673).
T3 sequence (whole entry): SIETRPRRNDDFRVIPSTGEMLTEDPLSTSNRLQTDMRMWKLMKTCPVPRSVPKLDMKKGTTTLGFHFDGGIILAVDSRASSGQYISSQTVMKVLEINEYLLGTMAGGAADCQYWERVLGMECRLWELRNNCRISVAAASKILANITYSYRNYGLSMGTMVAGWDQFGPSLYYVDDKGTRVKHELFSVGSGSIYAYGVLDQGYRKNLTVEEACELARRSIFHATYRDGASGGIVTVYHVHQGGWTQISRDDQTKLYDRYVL
In words: Trypanosoma cruzi proteasome chymotrypsin-like activity (TcProtChymo) assay. Note: in the data most compounds retested in dose-response had high values. Type of assay: functional. As to conditions: 9.37 µM.

The species entered for the next assay is Homo sapiens. The assay can be described thus: To identify inhibition of the IFN signalling (Jak-Stat) pathway via expression of an eGFP reporter gene under the control of an IFN-stimulated response element (ISRE) containing MxA promoter. The class given is functional. As to conditions: 30 µM.
Assay [7] concerns the target T4, Tyrosyl-tRNA synthetase, putative (Trypanosoma cruzi (strain CL Brener)) (UniProt Q4DSP6).
T4 sequence (whole entry): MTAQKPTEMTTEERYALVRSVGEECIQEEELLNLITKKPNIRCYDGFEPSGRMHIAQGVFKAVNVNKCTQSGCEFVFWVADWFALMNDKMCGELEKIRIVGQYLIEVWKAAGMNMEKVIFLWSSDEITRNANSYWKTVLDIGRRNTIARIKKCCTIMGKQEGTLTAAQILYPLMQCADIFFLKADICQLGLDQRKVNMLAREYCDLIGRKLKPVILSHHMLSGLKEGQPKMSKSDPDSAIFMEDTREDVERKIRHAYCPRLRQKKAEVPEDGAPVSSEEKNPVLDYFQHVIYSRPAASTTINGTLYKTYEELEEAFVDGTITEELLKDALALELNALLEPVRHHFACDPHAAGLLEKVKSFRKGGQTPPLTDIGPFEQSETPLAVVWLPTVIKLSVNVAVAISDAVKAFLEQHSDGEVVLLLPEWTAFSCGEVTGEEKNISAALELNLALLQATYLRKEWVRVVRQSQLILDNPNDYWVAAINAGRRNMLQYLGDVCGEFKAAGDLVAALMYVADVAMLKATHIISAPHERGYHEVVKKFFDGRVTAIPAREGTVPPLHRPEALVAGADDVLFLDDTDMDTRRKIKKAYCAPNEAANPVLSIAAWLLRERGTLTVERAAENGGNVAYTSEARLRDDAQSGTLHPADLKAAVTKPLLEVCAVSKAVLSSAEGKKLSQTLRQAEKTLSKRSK
In words: Trypanosoma cruzi tyrosyl tRNA synthetase (TcYRS) _High Tyrosine SOP. Note: in the data most compounds retested in dose-response had high values. Type of assay: functional. As to conditions: 30 µM.

Assay [8] has as its target T4, Tyrosyl-tRNA synthetase, putative (Trypanosoma cruzi (strain CL Brener)). The assay can be described thus: Trypanosoma cruzi tyrosyl tRNA synthetase (TcYRS) SOP. The class given is functional. As to conditions: 30 µM.
The target in assay [9] is Chromo domain-containing protein 1 (Saccharomyces cerevisiae (strain ATCC 204508 / S288c) (Baker's yeast)) (UniProt P32657). In words: ScCHD-1 Enzyme Inhibition Assay. Note: in the data most compounds retested in dose-response had high values. To be noted: 30 µM. The class given is functional.
Chromo domain-containing protein 1 (Saccharomyces cerevisiae (strain ATCC 204508 / S288c) (Baker's yeast)), sequence (P32657 whole entry, the tested form may be a part): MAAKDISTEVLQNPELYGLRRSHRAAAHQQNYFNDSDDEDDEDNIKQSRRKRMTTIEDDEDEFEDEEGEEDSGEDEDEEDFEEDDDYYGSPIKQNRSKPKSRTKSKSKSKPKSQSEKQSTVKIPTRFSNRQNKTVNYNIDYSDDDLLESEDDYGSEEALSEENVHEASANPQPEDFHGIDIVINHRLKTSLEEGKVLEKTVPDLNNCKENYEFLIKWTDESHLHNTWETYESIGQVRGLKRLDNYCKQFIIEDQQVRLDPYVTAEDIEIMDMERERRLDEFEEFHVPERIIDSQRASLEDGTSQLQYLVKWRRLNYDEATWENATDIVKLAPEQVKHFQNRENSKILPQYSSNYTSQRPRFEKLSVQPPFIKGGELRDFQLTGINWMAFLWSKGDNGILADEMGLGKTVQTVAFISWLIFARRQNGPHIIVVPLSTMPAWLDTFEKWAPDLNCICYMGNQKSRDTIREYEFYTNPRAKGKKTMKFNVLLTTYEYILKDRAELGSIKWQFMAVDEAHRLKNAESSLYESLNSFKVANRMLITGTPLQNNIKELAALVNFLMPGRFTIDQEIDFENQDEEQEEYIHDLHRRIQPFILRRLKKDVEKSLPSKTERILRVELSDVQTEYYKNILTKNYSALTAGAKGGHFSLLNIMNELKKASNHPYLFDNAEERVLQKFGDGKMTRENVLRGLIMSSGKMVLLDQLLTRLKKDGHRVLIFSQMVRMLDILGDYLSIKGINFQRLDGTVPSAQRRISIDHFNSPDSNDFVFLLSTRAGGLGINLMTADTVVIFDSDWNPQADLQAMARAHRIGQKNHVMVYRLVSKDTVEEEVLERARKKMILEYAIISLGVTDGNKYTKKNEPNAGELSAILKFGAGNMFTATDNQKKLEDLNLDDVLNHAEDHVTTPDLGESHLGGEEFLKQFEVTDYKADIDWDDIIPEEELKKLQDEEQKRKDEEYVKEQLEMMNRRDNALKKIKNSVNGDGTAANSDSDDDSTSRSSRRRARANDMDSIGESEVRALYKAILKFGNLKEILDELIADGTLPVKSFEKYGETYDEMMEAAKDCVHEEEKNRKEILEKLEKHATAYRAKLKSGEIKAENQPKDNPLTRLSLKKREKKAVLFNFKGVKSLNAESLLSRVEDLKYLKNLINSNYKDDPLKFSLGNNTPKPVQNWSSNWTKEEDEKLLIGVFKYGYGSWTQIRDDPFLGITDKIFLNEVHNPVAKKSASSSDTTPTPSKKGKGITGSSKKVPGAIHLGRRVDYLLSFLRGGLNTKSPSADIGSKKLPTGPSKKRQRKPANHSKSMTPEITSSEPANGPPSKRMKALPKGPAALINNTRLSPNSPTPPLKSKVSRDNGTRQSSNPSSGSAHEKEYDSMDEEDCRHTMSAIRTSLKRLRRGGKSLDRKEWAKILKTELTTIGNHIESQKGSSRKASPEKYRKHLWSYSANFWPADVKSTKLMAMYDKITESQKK

Protein translocase subunit SecA (Escherichia coli (strain K12)), sequence (P10408 whole entry): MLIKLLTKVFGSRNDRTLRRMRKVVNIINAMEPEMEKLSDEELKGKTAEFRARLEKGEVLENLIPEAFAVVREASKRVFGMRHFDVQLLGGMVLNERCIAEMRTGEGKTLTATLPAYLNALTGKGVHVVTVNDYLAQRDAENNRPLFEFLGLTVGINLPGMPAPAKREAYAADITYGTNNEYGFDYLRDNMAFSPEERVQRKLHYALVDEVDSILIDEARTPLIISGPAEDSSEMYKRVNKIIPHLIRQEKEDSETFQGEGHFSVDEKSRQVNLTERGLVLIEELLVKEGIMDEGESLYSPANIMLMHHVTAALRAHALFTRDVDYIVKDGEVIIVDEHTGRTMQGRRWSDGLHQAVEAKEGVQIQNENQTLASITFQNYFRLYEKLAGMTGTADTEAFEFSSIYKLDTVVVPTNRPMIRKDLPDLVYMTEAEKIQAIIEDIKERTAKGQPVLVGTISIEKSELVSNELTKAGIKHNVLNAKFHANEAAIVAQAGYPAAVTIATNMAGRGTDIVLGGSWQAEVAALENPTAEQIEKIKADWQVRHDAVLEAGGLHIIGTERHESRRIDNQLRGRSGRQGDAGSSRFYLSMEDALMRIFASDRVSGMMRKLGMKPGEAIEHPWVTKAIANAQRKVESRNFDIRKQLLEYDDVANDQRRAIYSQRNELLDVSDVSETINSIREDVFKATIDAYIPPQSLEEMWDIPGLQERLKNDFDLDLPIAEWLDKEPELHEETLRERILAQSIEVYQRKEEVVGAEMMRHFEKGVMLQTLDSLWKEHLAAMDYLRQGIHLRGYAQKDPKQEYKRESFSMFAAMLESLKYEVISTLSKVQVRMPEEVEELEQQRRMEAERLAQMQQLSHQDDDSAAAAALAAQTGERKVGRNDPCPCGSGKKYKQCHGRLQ
Sialic acid-binding Ig-like lectin 9 (Homo sapiens), sequence (Q9Y336 whole entry): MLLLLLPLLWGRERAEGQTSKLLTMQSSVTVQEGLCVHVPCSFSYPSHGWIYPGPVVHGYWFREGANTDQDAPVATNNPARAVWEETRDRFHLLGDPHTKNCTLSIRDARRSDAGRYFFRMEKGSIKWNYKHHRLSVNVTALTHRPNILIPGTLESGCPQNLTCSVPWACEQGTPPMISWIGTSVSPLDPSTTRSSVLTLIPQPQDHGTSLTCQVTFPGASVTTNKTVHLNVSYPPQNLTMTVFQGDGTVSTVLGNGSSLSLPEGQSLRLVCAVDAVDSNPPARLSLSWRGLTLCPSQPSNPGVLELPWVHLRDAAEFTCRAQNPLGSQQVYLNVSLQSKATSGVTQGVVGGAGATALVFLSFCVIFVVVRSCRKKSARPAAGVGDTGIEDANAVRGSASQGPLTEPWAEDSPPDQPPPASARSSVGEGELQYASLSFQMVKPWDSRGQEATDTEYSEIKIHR

As to `O=C(CCc1cscn1)N1CCCC1c1noc(C2CC2)n1` (stereo unspecified), the Percent Effect in assay [1] was -5.78%; in [2], 16.2%; in assay [3] it was -11.8%; in assay [4] it was 6.15%; in the assay on Trypanosoma cruzi, -1.42%; in [5], -2%. Besides, the Percent Effect is 11.3% in assay [6]; 6.02% in the assay listed under Homo sapiens; 12.3% in [7]; 16.1% in assay [8]; -5.15% in assay [9].
For the compound `COc1cccc(COCC(=O)N2CCC(CC(N)=O)CC2)c1`, the Percent Effect was -3.54% in assay [1]; 7.89% in [2]; -1.04% in assay [3]; -0.0672% in assay [4]; -6.77% in the assay with Trypanosoma cruzi; 5.75% in assay [5]. Moreover, the Percent Effect in assay [6] was 0.334%; in the assay filed under Homo sapiens it was 23.7%; in assay [7] it was 5.39%; in assay [8], 12.2%; in assay [9], -3.41%.
As for `CN1CCN(c2nc(O)c3c(-c4ccccn4)ccnc3n2)CC1`, the Percent Effect in assay [1] was -4.77%; in assay [2], 0%; in assay [3], 6.93%; in assay [4] it was 2.2%; in the assay on Trypanosoma cruzi, -2.24%; in assay [5], -7.1%. Also, the Percent Effect in [6] is 18.1%; in the assay listed under Homo sapiens, -16.4%; in assay [7], 6.38%; in assay [8], 10.4%; in assay [9], -7.72%.
In the case of `NC(=O)CCN1CCC(C(=O)c2cc(F)ccc2F)CC1`, the Percent Effect in [1] was -1.09%; in [2], 7.89%; in assay [3] it was -2.87%; in assay [4], -1.51%; in the assay on Trypanosoma cruzi it was 3.21%; in [5], -5.92%. Also, the Percent Effect in [6] was 0.671%; in the assay filed under Homo sapiens it was -0.792%; in assay [7], 3.19%; in assay [8], 2.6%; in [9] it was -16%.
As for `CC(C)c1nc(CN2CCN(C(C)c3nc(C4CC4)no3)CC2)no1` (stereo unspecified), the Percent Effect was -0.845% in [1]; -3.8% in [2]; 4.42% in assay [3]; 1.01% in assay [4]; -1.13% in the assay on Trypanosoma cruzi; 1.07% in [5]. The Percent Effect was 3.09% in assay [6]; -8.78% in the assay filed under Homo sapiens; 2.08% in [7]; 2.53% in [8]; 2.13% in [9].
As for `CNS(=O)(=O)Cc1ccc(CNC(=O)Nc2cccnc2)cc1`, the Percent Effect is -1.42% in assay [1]; 30.4% in assay [2]; -9.66% in assay [3]; -12.1% in assay [4]; 4.25% in the assay with Trypanosoma cruzi; -6.08% in assay [5]. Further, the Percent Effect in [6] was 14.2%; in the assay listed under Homo sapiens it was 11.1%; in assay [7], 6.4%; in assay [8], 16.5%; in assay [9], -12.7%.
Turning to `Cn1ccnc1CNC1CCCN(Cc2noc(C3CC3)n2)C1` (stereo unspecified), the Percent Effect in assay [1] was -1.62%; in [2] it was 0%; in assay [3], -11.6%; in [4], 4.95%; in the assay with Trypanosoma cruzi it was 2.9%; in assay [5] it was 3.81%. Besides, the Percent Effect is 13.8% in assay [6]; 1.96% in the assay listed under Homo sapiens; 10.1% in assay [7]; 17.1% in assay [8]; -3.57% in [9].
With `C[C@@H]1CN(C(=O)NC2CC2)C[C@]12CCN(c1ccsc1)C2=O`, the Percent Effect was -4.11% in [1]; 5.33% in assay [2]; 8.07% in [3]; 0.822% in assay [4]; -4.13% in the assay with Trypanosoma cruzi; 2.1% in [5]. Further, the Percent Effect in assay [6] was 2.56%; in the assay filed under Homo sapiens, 8.5%; in [7], 4.25%; in assay [8] it was 11.5%; in assay [9] it was -3.74%.
Consider `O=c1[nH]c(CN(Cc2ccco2)C2CCCC2)nc2ccccc12`, for which the Percent Effect in assay [1] is -2.15%; in [2] it was 18.2%; in [3] it was 7.19%; in assay [4], 1.72%; in the assay on Trypanosoma cruzi, 3.75%; in assay [5], 0.712%. Moreover, the Percent Effect in [6] is 10.5%; in the assay listed under Homo sapiens, 26.1%; in [7], 8.74%; in assay [8], 24.4%; in [9] it was -9.34%.
For the compound `COc1ccc(OC)c(C(O)CN2CC(n3cccn3)C2)c1` (stereo unspecified), the Percent Effect in [1] is -3.82%; in assay [2] it was -10.5%; in [3] it was 2.67%; in [4], 6.6%; in the assay on Trypanosoma cruzi it was 9.02%; in assay [5] it was 4.98%. The Percent Effect in [6] was 9.52%; in the assay filed under Homo sapiens it was -12.8%; in [7], 6.37%; in [8], 9.76%; in [9] it was -8.21%.
Consider `CCc1ccccc1NC(=O)N1CCn2cnc(COC)c2C1`, for which the Percent Effect is -3.57% in [1]; 8.11% in [2]; -9.76% in assay [3]; 17.5% in assay [4]; 5.38% with Trypanosoma cruzi; 15.1% in assay [5]. Further, the Percent Effect in [6] is 0.601%; in the assay filed under Homo sapiens, 17.8%; in assay [7], 5.38%; in assay [8] it was -1.24%; in [9], -5.57%.

(Values after ChEMBL document CHEMBL3988442, “University of Dundee, Small-Polar-MMV Screening Library” (2021).)
